# Measurements reported in PubChem BioAssay (NCI).
# The panel holds about 79,000 compounds, 15% with a hit somewhere; the sample as a whole holds those more often. Values without a mark were called inactive. Activity calls are given as the source filed them. Rule as the data show it: active = growth inhibition above about 70%; inactive = the rest.
# Key:
# [1] = NCI Yeast Anticancer Drug Screen. Data for the mec2-1 strain (AID 157); details: S. cerevisiae mec2-1 strain, stronger effect = higher value
# In short: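 Cells of the genetically defined mec2-1 yeast strain are incubated with test compound. Inhibition of growth is calculated against vehicle-treated controls.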
# [2] = NCI Yeast Anticancer Drug Screen. Data for the rad14 strain (AID 159);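 also: 0% = growth of vehicle-treated control cultures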; details: S. cerevisiae rad14 strain growth inhibition, stronger effect = higher value
# In short: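 Inhibition of growth is reported for a repair-deficient yeast mutant following compound treatment, calculated relative to cultures that received vehicle.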
# [3] = NCI Yeast Anticancer Drug Screen. Data for the sgs1 mgt1 strain (AID 161);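 also: 0% = growth of cultures given vehicle only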; details: S. cerevisiae sgs1 mgt1 strain, stronger effect = higher value
# In short: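 Test agents were incubated with a DNA-repair-mutant yeast strain. Growth was then read and compared against vehicle-treated controls.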
# [4] = NCI Yeast Anticancer Drug Screen. Data for the CLN2oe strain (AID 163);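 also: 0% = growth of vehicle-only control cultures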; details: S. cerevisiae CLN2oe strain, stronger effect = higher value
# In short: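 Strain altered in cell-cycle control, incubated with compound; growth compared to solvent-treated controls.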
# [5] = NCI Yeast Anticancer Drug Screen. Data for the cln2 rad14 strain (AID 165);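 also: 0% = growth equal to vehicle treated cultures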; details: S. cerevisiae cln2 rad14 strain, stronger effect = higher value
# In short: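 The screen exposed genetically defined yeast (cln2 rad14) to test compounds and scored growth inhibition relative to vehicle-treated controls.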
# [6] = NCI Yeast Anticancer Drug Screen. Data for the bub3 strain (AID 167); details: S. cerevisiae bub3 mutant strain, stronger effect = higher value
# In short: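 Mutant yeast screening strain plus compound; vehicle-treated cultures serve as the 0% inhibition reference.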
# [7] = NCI Yeast Anticancer Drug Screen. Data for the wt2 strain (AID 169); details: S. cerevisiae wt2 strain growth inhibition, stronger effect = higher value
# In short: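 Steps: yeast strain treated with compound; growth recorded; inhibition calculated relative to cultures given vehicle alone.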
# [8] = NCI Yeast Anticancer Drug Screen. Data for the mlh1 strain (AID 171);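 also: 0% = growth of vehicle-treated control cultures of the same strain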; details: S. cerevisiae mlh1 strain growth inhibition, stronger effect = higher value
# In short: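 Yeast screen: mutant strain plus compound, growth scored against vehicle control wells.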
# [9] = NCI Yeast Anticancer Drug Screen. Data for the sgs1 strain (AID 173);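 also: 0% = growth of vehicle-only control cultures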; details: S. cerevisiae sgs1 mutant, stronger effect = higher value
# In short: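 Inhibition of yeast growth served as the measure. The mutant strain was treated with each compound, and growth was normalised to cultures receiving vehicle alone.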
# [10] = NCI Yeast Anticancer Drug Screen. Data for the mlh1 rad18 strain (AID 175); details: S. cerevisiae mlh1 rad18 strain growth inhibition, stronger effect = higher value
# In short: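 Compound-treated yeast growth, normalised to vehicle controls. Strain bears defined DNA repair mutations.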
# [11] = NCI Yeast Anticancer Drug Screen. Data for the rad18 strain (AID 177); details: S. cerevisiae rad18 mutant growth inhibition, stronger effect = higher value
# In short: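 Inhibition values reflect reduced yeast growth compared with vehicle-treated controls, using a strain engineered with a DNA damage repair defect.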
# [12] = at 5.0 µM (retest, dose inferred, filed as 0.5)
# [13] = at 50.0 µM (retest, dose inferred, filed as 5.0)
compound,measurement,setting,value
Cc1cc(C(C)(C)CC(C)(C)C)ccc1O,growth inhibition,[1]; [12],28%
same,growth inhibition,[1]; at 11.0 µM,3%
same,growth inhibition,[1]; at 33.0 µM,99% (active)
same,growth inhibition,[1]; [13],70% (active)
same,growth inhibition,[1]; at 50.0 µM,91.8% (active)
same,growth inhibition,[1]; at 100.0 µM,99% (active)
same,growth inhibition,[2]; at 1.2 µM,-3%
same,growth inhibition,[2]; at 3.7 µM,-30%
same,growth inhibition,[2]; at 11.0 µM,16%
same,growth inhibition,[2]; at 33.0 µM,99% (active)
same,growth inhibition,[2]; at 100.0 µM,99% (active)
same,growth inhibition,[3]; [12],-14%
same,growth inhibition,[3]; [13],99% (active)
same,growth inhibition,[3]; at 50.0 µM,93.7% (active)
same,growth inhibition,[4]; at 1.2 µM,-31%
same,growth inhibition,[4]; at 3.7 µM,-28%
same,growth inhibition,[4]; at 11.0 µM,-17%
same,growth inhibition,[4]; at 33.0 µM,98% (active)
same,growth inhibition,[4]; at 100.0 µM,99% (active)
same,growth inhibition,[5]; [12],55%
same,growth inhibition,[5]; [13],98% (active)
same,growth inhibition,[5]; at 50.0 µM,92.8% (active)
same,growth inhibition,[6]; at 1.2 µM,-9%
same,growth inhibition,[6]; at 3.7 µM,-49%
same,growth inhibition,[6]; [12],6%
same,growth inhibition,[6]; at 11.0 µM,32%
same,growth inhibition,[6]; at 33.0 µM,98% (active)
same,growth inhibition,[6]; [13],99% (active)
same,growth inhibition,[6]; at 50.0 µM,92.4% (active)
same,growth inhibition,[6]; at 100.0 µM,99% (active)
same,growth inhibition,[7]; at 1.2 µM,-20%
same,growth inhibition,[7]; at 3.7 µM,-34%
same,growth inhibition,[7]; at 11.0 µM,-10%
same,growth inhibition,[7]; at 33.0 µM,99% (active)
same,growth inhibition,[7]; at 100.0 µM,99% (active)
same,growth inhibition,[8]; at 1.2 µM,-16%
same,growth inhibition,[8]; at 3.7 µM,-53%
same,growth inhibition,[8]; at 11.0 µM,-16%
same,growth inhibition,[8]; at 33.0 µM,95% (active)
same,growth inhibition,[8]; at 100.0 µM,99% (active)
same,growth inhibition,[9]; at 1.2 µM,-17%
same,growth inhibition,[9]; at 3.7 µM,-38%
same,growth inhibition,[9]; at 11.0 µM,14%
same,growth inhibition,[9]; at 33.0 µM,99% (active)
same,growth inhibition,[9]; at 100.0 µM,99% (active)
same,growth inhibition,[10]; [12],26%
same,growth inhibition,[10]; [13],73% (active)
same,growth inhibition,[10]; at 50.0 µM,92.9% (active)
same,growth inhibition,[11]; at 1.2 µM,-13%
same,growth inhibition,[11]; at 3.7 µM,-42%
same,growth inhibition,[11]; at 11.0 µM,36%
same,growth inhibition,[11]; at 33.0 µM,98% (active)
same,growth inhibition,[11]; at 100.0 µM,98% (active)
